Records with an inconclusive call do not appear. Active and inactive are the calls of the source. Calls come from the whole dose curve; as a rule, active = well fitted inhibition curve with a large enough effect; inconclusive = small, poorly fitted or top-dose-only effect; inactive = flat fitted curve, though single readings scatter.

This note sets out measurements from PubChem BioAssay (NCATS).

This experiment deals with CRL-7250. The experiment in a line: qHTS assay to identify novel small-molecules to repurpose for Merkel cell carcinoma treatment (AID 1296009). Note: nearly all actives have a fitted effect of over 60% in size. To be noted: MCC and control cell lines, CellTiter-Glo viability, 72 h; series mostly up to 92 µM; activity change, negative = cytotoxicity: at the top concentration. The procedure, abridged: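 Cells were incubated with compound for 72 hr at 37 degree celsius before CellTiter-Glo addition. Luminescence was normalized with no-cell wells as full cytotoxicity and DMSO as baseline.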
(Quantitative high-throughput screening tests each substance at several concentrations.)
With `CC(C)=C1CC2C(CCC2(C)O)C(C)(O)CC1=O` (stereo not given), the result was inactive.

In the case of `O=C(NCC1(N2CCN(c3ccccc3)CC2)CCOCC1)c1cccnc1Sc1ccccc1`, the call was inactive.

In the case of `CC(=O)NC(C(=O)OC1CCC(C)(C)C2CC=C3C(=O)OCC3C12C)C(C)C` (stereo not given), the compound was classed as inactive.

With `CC(=O)OC[C@@]12[C@H](O)C[C@@H](C)[C@]3(C[C@@H](c4ccoc4)OC3=O)[C@H]1C[C@H](O)C[C@]21CO1`, the “outcome” value was “inactive [at 17.4 µM]”.

On to `CC(C)C1C(OC(=O)/C=C/c2ccccc2)CC2(C)OC2CCC2(C)OC2C1O` (stereo not given), for which the compound was called inactive.

On to `CC12CCC3c4ccc(O)cc4CCC3C1CCC2OC1OC(C(=O)O)C(O)C(O)C1O` (stereo not given), for which the call was inactive.

Turning to `O=C(/C=C/c1ccc(O)cc1)OCC1OC(O)C(OC2OC(CO)C(O)C(O)C2O)C(O)C1O` (stereo not given), the “outcome” value is “inactive [at 17.4 µM]”.

With `CCCCC(=O)N1c2ccccc2NC2=C(C(=O)CCC2)C1c1ccccc1Cl` (stereo not given), the outcome was inactive.

As to `C=CC(C)(O)CC/C=C(\C)C1CC=C(C)C(=O)O1` (stereo not given), the compound was classed as inactive.

Turning to `OCC1OC(Oc2cc(O)cc(/C=C/c3ccc(OC4OC(CO)C(O)C(O)C4O)cc3O)c2)C(O)C(O)C1O` (stereo not given), the “outcome” value is “inactive [at 17.4 µM]”.

Consider `NC1(c2ccc(NC(=O)c3ccnc(-c4cc(C(=O)O)ccn4)c3)cc2)CC1`, for which the compound was called inactive.

On to `CC1CCC2(C(=O)O)CCC3(C)C(=CCC4C5(C)CCC(OC(=O)/C=C/c6ccccc6)C(C)(C)C5CCC43C)C2C1C` (stereo not given), for which the “outcome” value is “inactive [at 17.4 µM]”.

On to `CCC(C)/C=C(C)/C=C/C1=CC2=C(Cl)C(=O)C(C)(OC(C)=O)C(=O)C2=CN1CCCC(=O)O` (stereo not given), for which the “outcome” value was “inactive [at 17.4 µM]”.

With `CC(=O)OC(C)(C)/C=C/C(=O)[C@](C)(O)C1[C@H](O)C[C@@]2(C)[C@@H]3CC=C4[C@@H](C[C@H](O[C@@H]5O[C@H](CO)[C@@H](O)[C@H](O)[C@H]5O)C(=O)C4(C)C)[C@]3(C)C(=O)C[C@]12C` (stereo not given in full), the “outcome” value was “inactive [at 17.4 µM]”.

Regarding `C[C@@H]1CC[C@]2(C(=O)O[C@@H]3O[C@H](CO)[C@@H](O)[C@H](O)[C@H]3O)CC[C@]3(C)C(=CCC4[C@@]5(C)C[C@@H](O)[C@H](O)[C@@](C)(C(=O)O[C@H]6[C@H](O)C[C@@]7(C)C(CC[C@]8(C)C7CC=C7[C@H]9[C@](C(=O)O[C@@H]%10O[C@H](CO)[C@@H](O)[C@H](O)[C@H]%10O)(CC[C@@H](C)[C@@]9(C)O)CC[C@]78C)[C@@]6(CO)C(=O)O)C5CC[C@]43C)[C@@H]2[C@]1(C)O` (stereo not given in full), the outcome was “inactive [at 9.27 µM]”.

On to `C[C@@H]1CC[C@]2(C(=O)OC3OC(CO)C(O)C(O)C3O)CC[C@]3(C)C(=CCC4[C@@]5(C)CC[C@H](O)[C@](C)(C(=O)O)C5CC[C@]43C)C2[C@]1(C)O` (stereo not given in full), for which the “outcome” value is “inactive [at 17.4 µM]”.

On to `C[C@@H]1O[C@@H](O[C@H]2[C@H](OC(=O)[C@]34CCC(C)(C)C[C@H]3C3=CCC5[C@@]6(C)C[C@H](O)[C@H](O[C@@H]7O[C@H](C(=O)O)[C@@H](O)[C@H](O)[C@H]7O)[C@@](C)(CO)C6[C@H](O)C[C@@]5(C)[C@]3(C)C[C@H]4O)O[C@@H](CO)[C@@H]2O)[C@H](O)[C@H](O)[C@H]1O[C@@H]1OC[C@@H](O)[C@H](O[C@H]2OC[C@](O)(CO)[C@H]2O)[C@H]1O` (stereo not given in full), for which the outcome was “inactive [at 9.27 µM]”.

For the compound `COc1cccc(OC)c1-c1nc(C(=O)N[C@@H](CC(C)C)C(=O)O)cn1-c1ccnc2cc(Cl)ccc12`, the call was inactive.

As for `CC(C)=CCC[C@](C)(O[C@@H]1O[C@H](CO[C@@H]2OC[C@H](O)[C@H](O)[C@H]2O)[C@@H](O)[C@H](O)[C@H]1O)[C@H]1CC[C@]2(C)[C@@H]1[C@H](O)C[C@@H]1[C@@]3(C)CC[C@H](O[C@@H]4O[C@H](CO)[C@@H](O)[C@H](O)[C@H]4O[C@@H]4O[C@H](CO)[C@@H](O)[C@H](O)[C@H]4O)C(C)(C)[C@@H]3CC[C@]12C`, the “outcome” value is “inactive [at 17.4 µM]”.

For the compound `C#Cc1cnc2[nH]c(=O)n(C(CC)CC)c2n1`, the outcome was inactive.

Consider `CCc1cc2c(cc1CC)CC(NCC(O)c1ccc(O)c3[nH]c(=O)ccc13)C2` (stereo not given), for which the compound was classed as inactive.

In the case of `COc1ccccc1N1CCN(CC(C(=O)NC(C)(C)C)c2ccccc2)CC1` (stereo not given), the call was inactive.

On to `CC(C/C=C/C(C)(C)O)C1CCC(C)(O)C(O)C1` (stereo not given), for which the call was inactive.

Take `COc1ccc(/C=C/C(=O)O[C@H]2[C@@H]3C=CO[C@@H](O[C@@H]4O[C@H](CO)[C@@H](O)[C@H](O)[C@H]4O)[C@@H]3[C@@]3(CO)O[C@@H]23)cc1O`: the “outcome” value is “inactive [at 17.4 µM]”.

As for `Cc1cc(Cn2cnc3c2CC(C(=O)O)N(C(=O)C(c2ccccc2)c2ccccc2)C3)ccc1N(C)C` (stereo not given), the compound was classed as inactive.

Regarding `C=CC1(C)C=C2C(=O)CC3C(C)(C)CCCC3(C(=O)O)C2(O)CC1` (stereo not given), the result was inactive.

For `OC[C@H]1O[C@@H](OCc2ccccc2)[C@H](O[C@@H]2OC[C@@H](O)[C@H](O)[C@H]2O)[C@@H](O)[C@@H]1O`, the “outcome” value was “inactive [at 17.4 µM]”.

Take `COC(=O)C1=COC(OC2OC(CO)C(O)C(O)C2O)C2C(C)CC(=O)C12O` (stereo not given): the “outcome” value is “inactive [at 17.4 µM]”.

As to `C=C[C@H]1[C@H](O[C@@H]2O[C@H](CO[C@@H]3OC[C@](O)(CO)[C@H]3O)[C@@H](O)[C@H](O)[C@H]2O)OC=C2C(=O)OCC[C@H]21`, the “outcome” value is “inactive [at 17.4 µM]”.

For the compound `CC[C@@H](Nc1c(Nc2cccc(C(=O)N(C)C)c2O)c(=O)c1=O)c1ccc(C)o1`, the compound was called inactive.

Take `CC[C@H](NC(=O)c1c(O)c(-c2ccccc2)nc2ccccc12)c1ccccc1`: the call was inactive.

`C[C@@H](NC(=O)C(=O)c1c[nH]c2ccc([N+](=O)[O-])cc12)c1ccccc1`: the compound was classed as inactive.

As to `C[C@@H]1O[C@@H](O[C@H]2[C@@H]3C=CO[C@@H](O[C@@H]4O[C@H](CO)[C@@H](O)[C@H](O)[C@H]4O)[C@@H]3[C@@]3(CO)O[C@@H]23)[C@H](OC(=O)/C=C/c2ccc(O)c(O)c2)[C@H](O)[C@H]1O`, the “outcome” value is “inactive [at 17.4 µM]”.

Consider `CC1(C)CC=C(c2cnc3ccccc3c2)c2cc(C(=O)Nc3ccc(C(=O)O)cc3)ccc21`, for which the compound was called inactive.

Take `CC(C)(OC1OC(CO)C(O)C(O)C1O)C1CCC(O)(CO)C2CC(=O)C(C)(O)C2C1` (stereo not given): the “outcome” value is “inactive [at 17.4 µM]”.

As to `CCC/C=C/C(=O)O[C@H]1CC(C)(C)CC2[C@@]13[C@H](O)C[C@]1(C)[C@@]2(CCC2[C@@]4(C)CC[C@H](O[C@@H]5O[C@H](C(=O)O)[C@@H](O)[C@H](O[C@@H]6O[C@H](CO)[C@H](O)[C@H](O)[C@H]6O[C@@H]6O[C@@H](C)[C@H](O)[C@@H](O)[C@H]6O[C@@H]6OC[C@](O)(CO)[C@H]6O)[C@H]5O[C@@H]5O[C@H](CO)[C@H](O)[C@H](O)[C@H]5O)C(C)(C)C4CC[C@]21C)O[C@H]3O` (stereo not given in full), the outcome is “inactive [at 9.27 µM]”.

`CC1(C)C2CC=C(COC3OC(COC4OCC(O)(CO)C4O)C(O)C(O)C3O)C1C2` (stereo not given): the “outcome” value was “inactive [at 17.4 µM]”.

On to `Cc1[nH]cnc1C1CCN(c2nc3cccc4c3n2CCC4=O)CC1`, for which the outcome was inactive.

Regarding `O=C1NC(Cc2c[nH]c3ccccc23)C(=O)NC1Cc1cnc[nH]1` (stereo not given), the result was inactive.

Take `CC1(C)CC[C@]2(C(=O)O[C@@H]3O[C@H](CO)[C@@H](O)[C@H](O)[C@H]3O)CC[C@]3(C)C(=CCC4[C@@]5(C)C[C@@H](O)[C@H](O)[C@@](C)(CO)C5[C@H](O)C[C@]43C)C2[C@@H]1O` (stereo not given in full): the “outcome” value is “inactive [at 17.4 µM]”.
